Assay results reported in PubChem BioAssay (NCATS).
Results filed as inconclusive are left out. A call without a number means that no potency is given here. A number with no mark means an inactive call. Active and inactive are the calls of the source. Calls follow the shape of the dose curve; as a rule, active = well fitted curve in the direction sought with a large enough effect; inconclusive = small, poorly fitted or top-dose-only effect, or another doubt; inactive = no such curve, though single readings can be large; an effect the other way counts as inactive or inconclusive.

Tests used:
[1] = biological target: Rap guanine nucleotide exchange factor 3 (Homo sapiens) (UniProt O95398); assay: Confirmatory qHTS for antagonist of cAMP-regulated guanine nucleotide exchange factor 3 (EPAC1) (AID 1645880); details: EPAC1 Rap1B-BODIPY-GDP exchange, fluorescence; activity, negative = inhibition: at 115 µM (top of the series); also: nearly all actives have a fitted effect of over 55% in size; also: potency is read from the fitted curve at half-maximal effect
Rap guanine nucleotide exchange factor 3 (Homo sapiens), sequence (O95398 whole entry, looked up): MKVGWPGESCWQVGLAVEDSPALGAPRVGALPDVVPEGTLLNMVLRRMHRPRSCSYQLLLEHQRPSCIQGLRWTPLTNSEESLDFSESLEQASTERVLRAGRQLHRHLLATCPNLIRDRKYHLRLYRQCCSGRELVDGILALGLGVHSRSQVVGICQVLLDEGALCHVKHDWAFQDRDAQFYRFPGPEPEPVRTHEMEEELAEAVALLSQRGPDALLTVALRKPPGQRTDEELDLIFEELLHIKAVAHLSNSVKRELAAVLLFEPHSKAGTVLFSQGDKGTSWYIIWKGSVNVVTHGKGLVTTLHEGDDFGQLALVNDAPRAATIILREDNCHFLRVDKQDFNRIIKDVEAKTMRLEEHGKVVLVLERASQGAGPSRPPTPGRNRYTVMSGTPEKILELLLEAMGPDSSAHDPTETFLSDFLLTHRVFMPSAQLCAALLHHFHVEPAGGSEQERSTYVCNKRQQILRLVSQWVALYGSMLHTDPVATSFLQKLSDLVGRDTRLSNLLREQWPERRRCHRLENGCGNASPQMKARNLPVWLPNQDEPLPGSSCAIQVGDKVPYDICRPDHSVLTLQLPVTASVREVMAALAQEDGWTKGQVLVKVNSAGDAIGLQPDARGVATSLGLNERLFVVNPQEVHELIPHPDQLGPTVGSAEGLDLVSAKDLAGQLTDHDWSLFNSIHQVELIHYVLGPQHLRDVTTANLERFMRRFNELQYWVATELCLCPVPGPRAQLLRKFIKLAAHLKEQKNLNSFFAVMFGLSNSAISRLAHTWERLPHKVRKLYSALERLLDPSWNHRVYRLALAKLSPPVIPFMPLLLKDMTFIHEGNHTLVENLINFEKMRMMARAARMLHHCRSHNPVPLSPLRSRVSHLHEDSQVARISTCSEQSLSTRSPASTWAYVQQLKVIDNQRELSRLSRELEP
In short: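 Released BODIPY-GDP fluoresces less than Rap1-bound BODIPY-GDP; the signal is followed at 480/540 nm at 5-min intervals over 30 min, after 5 min at room temperature. Reactions contain 100 nM EPAC1, 250 nM RAP1B-BODIPY-GDP and 50 uM GDP; results are normalized to ATA and DMSO.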

[2] = biological target: Rap guanine nucleotide exchange factor 3 (Homo sapiens) (UniProt O95398); assay: Confirmatory qHTS for agonist of cAMP-regulated guanine nucleotide exchange factor 3 (EPAC1) (AID 1645881); also: nearly all actives have a fitted effect of over 75% in size; also: potency is read from the fitted curve at half-maximal effect;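 as to activation: EPAC1 catalysed release of BODIPY-GDP from Rap1B seen as fluorescence loss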
[3] = biological target: Rap guanine nucleotide exchange factor 4 (Homo sapiens) (UniProt Q8WZA2); assay: Confirmatory qHTS for agonist of cAMP-regulated guanine nucleotide exchange factor 4 (EPAC2) (AID 1645884);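 also: nucleotide exchange releases bodipy-GDP from Rap1 and this lowers its fluorescence; nearly all actives have a fitted effect of over 65% in size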; also: potency is read from the fitted curve at half-maximal effect
Rap guanine nucleotide exchange factor 4 (Homo sapiens), sequence (Q8WZA2 whole entry, looked up): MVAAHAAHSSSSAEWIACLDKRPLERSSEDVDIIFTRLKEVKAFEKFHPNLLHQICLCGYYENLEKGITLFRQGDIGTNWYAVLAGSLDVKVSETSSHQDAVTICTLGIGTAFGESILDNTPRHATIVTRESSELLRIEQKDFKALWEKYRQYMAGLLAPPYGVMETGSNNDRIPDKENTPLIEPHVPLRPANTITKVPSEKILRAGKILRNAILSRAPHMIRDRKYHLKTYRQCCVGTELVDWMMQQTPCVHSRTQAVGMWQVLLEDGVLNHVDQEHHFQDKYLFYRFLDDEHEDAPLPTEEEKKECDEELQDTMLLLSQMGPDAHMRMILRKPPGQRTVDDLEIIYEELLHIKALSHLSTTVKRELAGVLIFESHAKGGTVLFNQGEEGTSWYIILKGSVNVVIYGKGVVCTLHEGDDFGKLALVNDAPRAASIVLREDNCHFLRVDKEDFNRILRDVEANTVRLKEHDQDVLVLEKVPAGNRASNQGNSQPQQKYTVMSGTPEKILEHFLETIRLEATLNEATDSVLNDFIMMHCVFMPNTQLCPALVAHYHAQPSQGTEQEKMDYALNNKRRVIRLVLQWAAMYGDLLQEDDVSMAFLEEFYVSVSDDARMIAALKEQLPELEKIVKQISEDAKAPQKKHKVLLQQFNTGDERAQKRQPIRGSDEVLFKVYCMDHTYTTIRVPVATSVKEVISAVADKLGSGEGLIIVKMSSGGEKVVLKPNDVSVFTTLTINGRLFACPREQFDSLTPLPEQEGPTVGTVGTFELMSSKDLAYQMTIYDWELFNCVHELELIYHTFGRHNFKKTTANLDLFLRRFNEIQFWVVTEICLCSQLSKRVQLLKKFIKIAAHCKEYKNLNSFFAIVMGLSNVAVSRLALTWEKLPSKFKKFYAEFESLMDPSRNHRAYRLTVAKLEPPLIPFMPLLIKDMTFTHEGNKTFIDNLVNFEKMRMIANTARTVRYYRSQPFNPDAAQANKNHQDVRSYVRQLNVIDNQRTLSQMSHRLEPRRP

[4] = biological target: Rap guanine nucleotide exchange factor 3 (Homo sapiens) (UniProt O95398); assay: Counterscreen qHTS for antagonist of cAMP-regulated guanine nucleotide exchange factor 3 (EPAC1) (AID 1645888)
In short: (§1)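 Measured: fluorescence of BODIPY-GDP bound to Rap1B, which falls as exchange proceeds. Conditions include 50 uM competing GDP, 5 and 30 min reads, and a later cAMP challenge for antagonist detection.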

[5] = biological target: Rap guanine nucleotide exchange factor 3 (Homo sapiens) (UniProt O95398); assay: Counterscreen qHTS for agonist of cAMP-regulated guanine nucleotide exchange factor 3 (EPAC1) (AID 1645889); also: nearly all actives have a fitted effect of over 40% in size; also: potency is read from the fitted curve at half-maximal effect
In short: as §1

| Compound | Potency [1] | Potency [2] | Potency [3] | Potency [4] | Potency [5] | activation [3] | activity change, negative = inhibition [4] | activation [5] |
| --- | --- | --- | --- | --- | --- | --- | --- | --- |
| OC[C@@H]1[C@@H](c2ccc(F)cc2)C(c2cccc(Cl)c2)=NN1c1ccccc1 | inactive | inactive | inactive | inactive | 12.6 µM (active) |  |  |  |
| O=C(CS(=O)(=O)c1ccccc1)c1cc2cc(F)ccc2oc1=O | 75.7 µM (active) | inactive | inactive | inactive | inactive |  |  |  |
| COc1ccccc1C1CC(=O)Oc2cc(C)cc(C)c21 (stereo not given) | inactive | inactive |  |  |  | 3.14% [at 17.1 µM, percent relative to cAMP agonist control] | -8.23% [at 30.8 µM] | 7.71% [at 30.8 µM] |
| Cc1ccc2c(c1)C(=O)CC(c1ccccc1)S2 (stereo not given) | inactive | inactive |  |  |  | -3.98% [at 17.1 µM, percent relative to cAMP agonist control] | -21.7% [at 30.8 µM] | 6.35% [at 30.8 µM] |
| O=C(C1CC1)N1c2ccccc2Sc2ccccc21 | inactive | inactive | inactive | inactive | inactive |  |  |  |
| O=C(/C=C/c1ccco1)N1CCCC(c2ccccc2)C1 (stereo not given) | 67.5 µM (active) | inactive | inactive | inactive | inactive |  |  |  |
| c1ccc(C(c2ccccc2)c2ccn[nH]2)cc1 | inactive | inactive |  |  |  | 1.43% [at 17.1 µM, percent relative to cAMP agonist control] | -9.38% [at 30.8 µM] | 11.3% [at 30.8 µM] |
| Cc1ccc2oc(C(=O)N3CCCCCC3)c(C)c2c1 | inactive | inactive | inactive | inactive | inactive |  |  |  |
| COc1ccc(-c2csc(NC(=O)c3ccc(C(C)(C)C)cc3)c2C(=O)O)cc1 | 37.9 µM (active) | inactive | inactive | inactive | inactive |  |  |  |
| CC1(C)c2ccccc2N(CC(N)=O)C12C=Cc1ccccc1O2 (stereo not given) | inactive | inactive |  |  |  | -0.49% [at 17.1 µM, percent relative to cAMP agonist control] | 6.74% [at 30.8 µM] | 10.1% [at 30.8 µM] |
| Cc1cc(=O)oc2cc(NC(=O)C(C)Oc3ccccc3)ccc12 (stereo not given) | inactive | inactive | inactive | inactive | inactive |  |  |  |
| CN(C)c1ccc(/C=C(\C#N)c2ccccn2)cc1 | inactive | inactive | inactive | inactive | inactive |  |  |  |
| Cc1ccc2nc(N3C(=O)C(O)=C(C(=O)c4ccc(C)o4)C3c3ccc(O)cc3)sc2c1 (stereo not given) | 37.9 µM (active) | inactive | inactive | inactive | inactive |  |  |  |
| COc1cccc(-c2nc(CS(=O)(=O)CC(=O)N3CCN(C)CC3)c(C)o2)c1 | inactive | inactive | inactive | inactive | inactive |  |  |  |
| Cc1ccc(/C=C2\S/C(=N/S(=O)(=O)c3cccs3)NC2=O)cc1 | 67.5 µM (active) | inactive | inactive | inactive | inactive |  |  |  |
| O=C(COc1ccccc1Br)Nc1ccccc1C(F)(F)F | inactive | inactive | inactive | inactive | inactive |  |  |  |
| COc1cc2c(cc1OC)C(COc1ccc(F)cc1)N(C(C)=O)CC2 (stereo not given) | inactive | inactive | inactive | inactive | inactive |  |  |  |
| CCOC(=O)c1c(-c2ccccc2)oc2ccc(OCC)cc12 | inactive | inactive | inactive | inactive | inactive |  |  |  |
| COC(=O)c1cn(C(=O)c2ccccc2Cl)c2ccccc12 | inactive | inactive |  |  |  | 7.27% [at 17.1 µM, percent relative to cAMP agonist control] | -1.26% [at 30.8 µM] | 20.7% [at 30.8 µM] |
| COc1ccc(C2CC(=O)c3ccccc3O2)cc1 (stereo not given) | inactive | inactive | inactive | inactive | inactive |  |  |  |
| Cc1cc(C)c2sc(N(CCCN(C)C)C(=O)c3ccc(S(=O)(=O)N(C)C4CCCCC4)cc3)nc2c1 | inactive | inactive | inactive | inactive | inactive |  |  |  |
| CCN(CC)CCN(C(=O)c1cc2ccccc2cc1OC)c1nc2ccc(F)cc2s1 | inactive | inactive | inactive | inactive | inactive |  |  |  |
| CC1=C(C(=O)OCc2ccccc2)C(c2ccc(Cl)cc2Cl)NC(=O)N1CCCCCC(=O)O (stereo not given) | 75.7 µM (active) | inactive | inactive | inactive | inactive |  |  |  |
| CC(=O)c1cc(C#N)c(N(C)Cc2ccccc2)nc1C | inactive | inactive |  |  |  | 0.456% [at 17.1 µM, percent relative to cAMP agonist control] | -7.5% [at 30.8 µM] | 0.131% [at 30.8 µM] |
| CN1/C(=C\C=C(/C#N)C(=O)Nc2ccc(Cl)cc2)C(C)(C)c2ccccc21 | inactive | 100 µM (active) | 100 µM (active) | inactive | inactive |  |  |  |

| Compound | Potency [1] | Potency [2] | Potency [3] | Potency [4] | Potency [5] | activation [3] | activity change, negative = inhibition [4] | activation [5] |
| --- | --- | --- | --- | --- | --- | --- | --- | --- |
| C[C@H](CO)N1C[C@H](C)[C@@H](CN(C)C)Oc2c(NS(=O)(=O)c3ccccc3)cccc2C1=O | inactive | inactive | inactive | inactive | inactive |  |  |  |
| O=S1(=O)[C@H]2CC3O[C@]2(C[C@@H]3c2ccc(F)cc2)CN1Cc1ccc(Cl)cc1 | inactive | inactive | inactive | inactive | inactive |  |  |  |
| Cc1cc(S(=O)(=O)N2CCN(CC(=O)N(C)Cc3ccccc3)CC2)ccc1Br | inactive | inactive | inactive | inactive | inactive |  |  |  |
| CCC(CC)NC(=O)c1ccccc1Oc1ccccc1 | inactive | inactive |  |  |  | 3.85% [at 17.1 µM, percent relative to cAMP agonist control] | 6.83% [at 30.8 µM] | 13.2% [at 30.8 µM] |
| CCOC(=O)C1CCCN(C(=O)c2cc(-c3ccco3)nc3ccccc23)C1 (stereo not given) | 15.1 µM (active) | inactive | inactive | inactive | inactive |  |  |  |
| Cc1ncc(CO)c2c1Oc1nc(-c3ccccc3F)nc(SCC(=O)N(C)c3ccccc3)c1C2 | 30.1 µM (active) | inactive | inactive | inactive | inactive |  |  |  |
| CCCS(=O)(=O)NC(=O)C1(C)CCN(C(=O)c2cccc(OC(F)(F)F)c2)C1 (stereo not given) | inactive | inactive | inactive | inactive | inactive |  |  |  |
| Cc1cccc(NC(=O)Cn2c(O)c(N=NC(=O)c3ccccc3O)c3ccccc32)c1 | 75.7 µM (active) | inactive | inactive | inactive | inactive |  |  |  |
| COc1ccc(-n2nnnc2C(c2ccccc2OC(F)(F)F)N2CCN(C/C=C/c3ccccc3)CC2)cc1 (stereo not given) | inactive | inactive | inactive | inactive | inactive |  |  |  |
| O=C(CN1C(=O)N/C(=C\c2ccccc2OCc2ccc(C(=O)O)cc2)C1=O)Nc1ccc(F)cc1 | 42.6 µM (active) | inactive | inactive | inactive | inactive |  |  |  |
| O=C1CCc2cc(S(=O)(=O)NCc3ccc(F)cc3)cc3c2N1CC3 | inactive | inactive | inactive | inactive | inactive |  |  |  |
| CC(=O)Nc1scc(-c2ccccc2)[n+]1-c1ccc(C)cc1 | inactive | inactive |  |  |  | 11.2% [at 17.1 µM, percent relative to cAMP agonist control] | -4.14% [at 30.8 µM] | 4.92% [at 30.8 µM] |
| Clc1cccc(-c2ccc3nccn3c2)c1Cl | inactive | inactive | inactive | inactive | inactive |  |  |  |
| CCN(CC(=O)Nc1ccc(NC(C)=O)cc1)C(=O)C1(c2ccc(Cl)cc2)CCC1 | inactive | inactive | inactive | inactive | inactive |  |  |  |
| Cc1ccc(S(=O)(=O)N2[C@@H](c3cccc(Cl)c3)C(C(=O)O)=CC[C@H]2c2ccc(Cl)c(Cl)c2)cc1 | 67.5 µM (active) | inactive | inactive | inactive | inactive |  |  |  |
| O=C(O)c1ccccc1N=N/C(=N/Nc1cc(S(=O)(=O)O)ccc1O)c1ccccc1 | 44.7 µM (active) | inactive |  |  |  | -5.11% [at 17.1 µM, percent relative to cAMP agonist control] | -3.19% [at 30.8 µM] | -1.6% [at 30.8 µM] |
| Cc1cc(C(=O)c2ccc3ccccc3c2)c(C)o1 | inactive | inactive | inactive | inactive | inactive |  |  |  |
| COc1c(S(=O)(=O)N2CCCC2)ccc(Cl)c1Cl | inactive | inactive |  |  |  | 4.79% [at 17.1 µM, percent relative to cAMP agonist control] | -12% [at 30.8 µM] | 23.7% [at 30.8 µM] |
| CN(CCC#N)C(=O)COC(=O)c1c2c(nc3ccccc13)/C(=C\c1ccco1)CC2 | 9.53 µM (active) | inactive | inactive | inactive | inactive |  |  |  |
| Cc1onc(-c2c(Cl)cccc2Cl)c1C(=O)c1ccc(F)cc1 | inactive | inactive | inactive | inactive | inactive |  |  |  |
| O=C1C=C(c2ccccc2Oc2ccccc2)C[C@@H](c2ccc(F)cc2)C1 | inactive | inactive | inactive | inactive | inactive |  |  |  |
| O=[N+]([O-])c1ccc2nc(NS(=O)(=O)c3ccc(F)cc3)sc2c1 | 42.6 µM (active) | inactive | inactive | inactive | inactive |  |  |  |
| CCOC(=O)C1=C(N)c2ccccc2CC1C1CCCC1 (stereo not given) | inactive | inactive | inactive | inactive | inactive |  |  |  |
| CS/C(Nc1cc(Cl)ccc1Cl)=C(/C#N)C(=O)c1ccco1 | 67.5 µM (active) | inactive | inactive | inactive | inactive |  |  |  |
| COc1cc(/C=C(\C#N)c2nc3ccccc3s2)cc([N+](=O)[O-])c1O | 16.9 µM (active) | inactive | inactive | inactive | inactive |  |  |  |
